Measurements as given in paper PMC6792352, “Limited Chemical Structural Diversity Found to Modulate Thyroid Hormone Receptor in the Tox21 Chemical Library” (Environmental Health Perspectives, 2019).
Where a name gives a salt, the structure may show the parent alone.

These compounds were tested on thyroid hormone receptor (endogenous TRα and TRβ). Details: read-out: Average AC50 (uM) GH3-TRE-Antag, antagonist mode, 1 nM T3, no GH3 cytotoxicity hit.
Parameters: species or system GH3-TRE-Luc (rat pituitary); GH3-TRE-Luc luciferase reporter, antagonist mode against 1 nM T3, loss of signal, qHTS

| SMILES | AC50 [µM] |
| --- | --- |
| CN(C)c1ccc(O)c2c1C[C@H]1C[C@H]3[C@H](N(C)C)C(O)=C(C(N)=O)C(=O)[C@@]3(O)C(O)=C1C2=O [Minocycline hydrochloride] | 44.9 |
| Cc1cc(C(F)(C(F)(F)F)C(F)(F)F)ccc1NC(=O)c1cccc(I)c1C(=O)NC(C)(C)CS(C)(=O)=O [Flubendiamide] | 33.5 |
| c1ccc2c(c1)[nH]c1cnccc12 [Norharman] | 45.1 |
| Cc1c(Cl)cccc1Nc1ccccc1C(=O)O [Tolfenamic acid] | 12.5 |
| [H]/N=C(\N/C(=N/[H])Nc1ccc(Cl)cc1)NC(C)C [Proguanil hydrochloride] | 2.32 |
| CNC(=S)NC [N,N'-Dimethylthiourea] | 72 |
| COc1ccc(/C=C/C(=O)Nc2ccccc2C(=O)O)cc1OC [Tranilast] | 12.3 |
| Cc1ccc(/C=N/n2c(-c3ccccc3)csc2=S)cc1 [Fezatione] | 20.5 |
| c1ccc(CN(Cc2ccccc2)Cc2ccccc2)cc1 [Tribenzylamine] | 90.8 |
| C=CCc1ccccc1OCC(O)CNC(C)C (stereo not shown) [Alprenolol] | 27.2 |
| CO/N=C(/C(=O)OC)c1ccccc1COc1ccccc1C [Kresoxim-methyl] | 3.65 |
| CC(C(=O)O)c1ccc(C2CCCCC2)c2ccccc12 (stereo not shown) [Quadrisol] | 35.8 |
| OC[C@H]1O[C@@H](n2cnc3c(=S)nc[nH]c32)[C@H](O)[C@@H]1O [Thioinosine] | 21.8 |
| NNC(N)=S [Thiosemicarbazide] | 59.3 |
| CC1=C2[C@H](/C=C(\C)C(=O)O)CC[C@@H](C)[C@H]2CC1 [Valerenic acid] | 57.5 |
| COc1ccc(-c2cc(=S)ss2)cc1 [Anethole trithione] | > 50 |
| CCC(=O)Nc1ccc(Cl)c(Cl)c1 [Propanil] | 92.4 |
| CCO[Si](CC(C)C)(OCC)OCC [Triethoxy(2-methylpropyl)silane] | 66.1 |
| C[C@]12CC[C@@H]3c4ccc(O)cc4CC[C@H]3[C@@H]1CCC2=O [Estrone] | 0.0388 |
| CCOC1O[C@H]([C@@H](COCc2ccccc2)OCc2ccccc2)[C@H](OCc2ccccc2)[C@H]1O (stereo partly shown) [Tribenoside] | 11.1 |

| SMILES | AC50 [µM] |
| --- | --- |
| Nc1cc(S(=O)(=O)O)cc2cc(S(=O)(=O)O)cc(O)c12 [Monosodium 8-amino-1-naphthol-3,6-disulfonate monohydrate] | 52.6 |
| O=C(C[C@H]1NCCC[C@@H]1O)Cn1cnc2cc(Br)c(Cl)cc2c1=O (racemic) [Halofuginone hydrochloride] | 46.9 |
| Cl[C@H]1[C@H](Cl)[C@@H](Cl)[C@@H](Cl)[C@H](Cl)[C@H]1Cl [Lindane] | 81.2 |
| CCN(CC)c1ccc(C(=O)c2ccccc2C(=O)O)c(O)c1 [2-[4-(Diethylamino)-2-hydroxybenzoyl]benzoic acid] | 43.7 |
| CCc1ccc(CCOc2ccc(CC3SC(=O)NC3=O)cc2)nc1 (stereo not shown) [Pioglitazone hydrochloride] | > 50 |
| CC1(C)[C@H](C(=O)O[C@H](C#N)c2cccc(Oc3ccccc3)c2)[C@@H]1C=C(Cl)Cl [alpha-Cypermethrin] | > 90 |
| CC1(C)CC/C(=C\c2ccc(Cl)cc2)C1(O)Cn1cncn1 (stereo not shown) [Triticonazole] | > 90 |
| CC(C)=CCC/C(C)=C/C=C/C(C)=C/C=C/C(C)=C/C=C/C=C(C)/C=C/C=C(C)/C=C/C=C(\C)CCC=C(C)C [Lycopene] | 31.7 |
| C#C[C@]1(O)CC[C@H]2[C@@H]3CCc4cc(O)ccc4[C@H]3CC[C@@]21C [17alpha-Ethinylestradiol] | 16.2 |
| COc1nc(N)nc2c1ncn2[C@@H]1O[C@H](CO)[C@@H](O)[C@@H]1O [Nelarabine] | 25.2 |
| Cc1cc(C(C)(C)C)c(O)c(C)c1Cn1c(=O)n(Cc2c(C)cc(C(C)(C)C)c(O)c2C)c(=O)n(Cc2c(C)cc(C(C)(C)C)c(O)c2C)c1=O [Cyanox CY 1790] | 66.5 |
| CCCOc1ccc(C(=O)OCCN(CC)CC)cc1N [Proparacaine hydrochloride] | > 50 |
| CCN(CC)CCNC(C(=O)OCCC(C)C)c1ccccc1 (stereo not shown) [Camylofin] | > 50 |
| C[C@@H]1C[C@H]2[C@@H]3C[C@H](F)C4=CC(=O)C=C[C@]4(C)[C@@]3(F)[C@@H](O)C[C@]2(C)[C@@]1(O)C(=O)COC(=O)C(C)(C)C [Flumethasone pivalate] | 26.2 |
| COc1cc(NC(=O)CC(C)=O)c(OC)cc1Cl [4'-Chloro-2',5'-dimethoxyacetoacetanilide] | > 90 |
| CC[C@H](NC(=O)c1cc(F)ccc1NS(=O)(=O)c1cccc2cccnc12)c1ccccc1 [AVE3295] | 56.9 |
| CN(C)CCN1C(=O)c2ccccc2N(C)c2ccccc21 [Dibenzepin hydrochloride] | 36.6 |
| CCCCCCCCc1ccc(S(=O)(=O)O)cc1 [Sodium 4-octylbenzenesulfonate] | 53 |
| CCCCCCOc1ccccc1C(N)=O [Exalamide] | 30.7 |
| CC1(C)[C@H](/C=C(\Cl)C(F)(F)F)[C@@H]1C(=O)O[C@@H](C#N)c1cccc(Oc2ccccc2)c1 [?-Cyhalothrin] | 33.9 |
